# According to PubChem BioAssay (NCI):
# About 79,000 compounds went through this panel and 15% of them were active in at least one assay; those are over-represented in the sample as a whole. Active and inactive are the calls of the source. Cut-off read from the data, not from the text of the source: active = growth inhibition above about 70%; inactive = the rest.
# Legend:
# [1] = NCI Yeast Anticancer Drug Screen. Data for the rad50 strain (AID 155);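 note: 0% = growth of vehicle-only cultures of the same strain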; details: S. cerevisiae rad50 strain growth inhibition; at 50.0 µM; stronger effect = higher value
# Method in brief: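 Yeast carrying a defined DNA repair defect were exposed to test compounds, and growth was compared with vehicle-treated controls to give percent inhibition.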
# [2] = NCI Yeast Anticancer Drug Screen. Data for the mec2-1 strain (AID 157); details: S. cerevisiae mec2-1 strain, at 50.0 µM, stronger effect = higher value
# Method in brief: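 Readout is yeast growth inhibition, normalised to vehicle-treated controls, in the mec2-1 strain exposed to compound.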
# [3] = NCI Yeast Anticancer Drug Screen. Data for the sgs1 mgt1 strain (AID 161);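 note: 0% = growth of cultures given vehicle only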; details: S. cerevisiae sgs1 mgt1 strain, at 50.0 µM, stronger effect = higher value
# Method in brief: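 Percent growth inhibition was derived by comparing compound-exposed mutant yeast with vehicle-exposed cultures. The strain carries alterations in DNA damage repair.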
# [4] = NCI Yeast Anticancer Drug Screen. Data for the cln2 rad14 strain (AID 165);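 note: 0% = growth equal to vehicle treated cultures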; details: S. cerevisiae cln2 rad14 strain, at 50.0 µM, stronger effect = higher value
# Method in brief: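 Relative to vehicle controls, growth inhibition of compound-treated cln2 rad14 yeast was recorded.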
# [5] = NCI Yeast Anticancer Drug Screen. Data for the bub3 strain (AID 167); details: S. cerevisiae bub3 mutant strain, at 50.0 µM, stronger effect = higher value
# Method in brief: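 Compounds were applied to a genetically altered yeast strain carrying a cell-cycle control defect. Growth inhibition was scored against vehicle-treated controls.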
# [6] = NCI Yeast Anticancer Drug Screen. Data for the mlh1 rad18 strain (AID 175); details: S. cerevisiae mlh1 rad18 strain growth inhibition; at 50.0 µM; stronger effect = higher value
# Method in brief: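 Test agents were incubated with a yeast strain of defined genotype (DNA damage repair defect). Inhibition of growth was derived by comparison with vehicle-exposed cultures.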
SMILES,growth inhibition [1],growth inhibition [2],growth inhibition [3],growth inhibition [4],growth inhibition [5],growth inhibition [6]
CCOC(=O)c1cc(OC(C)=O)c2ccccc2c1,26.9% (inactive),9.2% (inactive),41.5% (inactive),15.8% (inactive),61.5% (inactive),41.5% (inactive)
CCCCCCCCCCCCCCCCCCCOc1ccc(OCCCCCCCC)cc1,40.8% (inactive),-11.8% (inactive),17.6% (inactive),-11.2% (inactive),3.4% (inactive),3% (inactive)
O=C(O)/C=C/Sc1ccc(Cl)cc1,76% (active),32.5% (inactive),79.3% (active),59.9% (inactive),78% (active),78.4% (active)
CCOC(=O)c1cc2c(OC)cc(OC)cc2oc1=O,21.8% (inactive),2.6% (inactive),25.1% (inactive),32.8% (inactive),28.9% (inactive),2.55% (inactive)
COCCOC(=O)c1ccccc1C,8.7% (inactive),2.35% (inactive),0.3% (inactive),-27.6% (inactive),11.8% (inactive),0.55% (inactive)
CC(=O)OCc1cc(Cl)c(OC(C)=O)c(COC(C)=O)c1,7.75% (inactive),-10.2% (inactive),8.8% (inactive),20.1% (inactive),-9.05% (inactive),3.65% (inactive)
O=C(NC(Cc1cnc[nH]1)C(=O)N1CCCC1)C1CCCC1 (stereo not drawn),-22.4% (inactive),-20.4% (inactive),13.7% (inactive),6.2% (inactive),0.9% (inactive),-14.3% (inactive)
CCCN(CCC)C(=O)c1ccc(C(C)C)cc1,11.2% (inactive),7.05% (inactive),19.1% (inactive),-6.8% (inactive),9.7% (inactive),9.7% (inactive)
Cc1nc2ccc(I)cc2c(=O)n1-c1ccc(N=Cc2ccc(N(C)C)cc2)cc1,4.7% (inactive),9.1% (inactive),14.3% (inactive),4.95% (inactive),-2.9% (inactive),10.9% (inactive)
CCOC(=O)CCCCCC#N,1.35% (inactive),-18.4% (inactive),-6.1% (inactive),-1.75% (inactive),-9.5% (inactive),-0.15% (inactive)
S=c1[nH][nH]c(=S)c2[nH]cnc12,1.6% (inactive),-3.1% (inactive),-5.55% (inactive),-18.4% (inactive),2.2% (inactive),-0.4% (inactive)
CCC(=C(C#N)C#N)c1cc(OC)c(OC)c(OC)c1,-43% (inactive),-31.8% (inactive),-24.2% (inactive),-16.2% (inactive),-26.5% (inactive),-13.8% (inactive)
COC1=CC(=O)C(C2CC(=O)c3c(O)cc(O)cc3O2)=CC1=O (stereo not drawn),-4.2% (inactive),0.85% (inactive),11.2% (inactive),7.95% (inactive),-20.8% (inactive),-63.9% (inactive)
CC(C)(C)NC(=O)NCCCl,1% (inactive),-11.4% (inactive),-2.45% (inactive),-33.9% (inactive),2.95% (inactive),5.35% (inactive)
O=C(Nc1ccccc1CC(O)c1ccc2c(c1)OCO2)c1ccccc1 (stereo not drawn),19.1% (inactive),-8.1% (inactive),3.65% (inactive),-22.8% (inactive),11.6% (inactive),13.8% (inactive)
Cc1cn(C)c2c1-c1oncc1CC2,-4.3% (inactive),-14.7% (inactive),5.4% (inactive),-7% (inactive),-35.3% (inactive),2.3% (inactive)
CC(C)/C=N\N1C(N)=C(C#N)C(C#N)(C#N)C1C(C)C (stereo not drawn),-0.65% (inactive),10.5% (inactive),-35.3% (inactive),-19.4% (inactive),-12.2% (inactive),-41.3% (inactive)
Nc1ccc(C(=O)O)cc1Cl,0.85% (inactive),0.75% (inactive),2.9% (inactive),-35.5% (inactive),-6.3% (inactive),-22.2% (inactive)
CC(C)(N)COC(=O)c1ccc([N+](=O)[O-])cc1,3.4% (inactive),-23.7% (inactive),7.1% (inactive),0.15% (inactive),12.2% (inactive),10.2% (inactive)

SMILES,growth inhibition [1],growth inhibition [2],growth inhibition [3],growth inhibition [4],growth inhibition [5],growth inhibition [6]
c1ccc2c(c1)-c1ccccc1C2N1CCCC1,14.2% (inactive),14.8% (inactive),4.2% (inactive),10.4% (inactive),-0.85% (inactive),-7.9% (inactive)
O=C(O)C1CC=CCC1c1c2ccc(=O)cc-2oc2cc(O)ccc12 (stereo not drawn),48.5% (inactive),27.8% (inactive),15.8% (inactive),-5.25% (inactive),32.9% (inactive),13.6% (inactive)
Cc1ncc([N+](=O)[O-])n1CCNC(=O)CCCCn1ccnc1[N+](=O)[O-],5% (inactive),-3.75% (inactive),-8.6% (inactive),15.1% (inactive),7.15% (inactive),-45% (inactive)
CCOC(=O)C(N=Cc1ccc([N+](=O)[O-])cc1)C(O)c1ccc([N+](=O)[O-])cc1 (stereo not drawn),9.55% (inactive),5.15% (inactive),1.8% (inactive),14.9% (inactive),2.2% (inactive),7.75% (inactive)
CC(CO)C1C[C@H](O)[C@@]2(C)CC(=O)C=C(CO)[C@@H]2C1 (stereo partly drawn),35% (inactive),22.6% (inactive),-3.55% (inactive),25.9% (inactive),-7.15% (inactive),-46% (inactive)
Nc1nc(-c2ccc([N+](=O)[O-])cc2)cc(-c2cc(-c3ccc([N+](=O)[O-])cc3)nc(N)n2)n1,5.05% (inactive),6.7% (inactive),-9.8% (inactive),14.7% (inactive),-17.4% (inactive),6.6% (inactive)
CC(=O)/C(=C\c1ccc(C(F)(F)F)cc1)C(=O)CCN(C)C,43.4% (inactive),0.05% (inactive),51.6% (inactive),19.6% (inactive),3.25% (inactive),25.7% (inactive)
C[C@@H]1C(N2CCCC2)=CC(=O)OC1c1ccccc1 (stereo partly drawn),-3.65% (inactive),-11.1% (inactive),11.3% (inactive),-6.4% (inactive),-1.3% (inactive),1.95% (inactive)
CCC(=O)NCC(=O)O,-4.15% (inactive),-10.6% (inactive),-16.1% (inactive),0.3% (inactive),8.15% (inactive),-6.15% (inactive)
CC(=O)OC1COC(n2c(O)c(N=NC(N)=S)c3cc(Br)ccc32)C(OC(C)=O)C1OC(C)=O (stereo not drawn),41.1% (inactive),8.2% (inactive),46.2% (inactive),-34.2% (inactive),27.1% (inactive),31.1% (inactive)
CCOC(=O)c1cc(=O)c2cccc(C)c2[nH]1,2.3% (inactive),10.7% (inactive),-0.95% (inactive),-9.3% (inactive),-2% (inactive),20.6% (inactive)
Cc1cc(N=Nc2c(O)c3ccccc3[nH]c2=O)ccc1N=Nc1ccc(C(=O)O)cc1,1.65% (inactive),-9.15% (inactive),3.5% (inactive),1.1% (inactive),-14.1% (inactive),-8.05% (inactive)
CC(SC(=S)N1CCOCC1)C(=O)O (stereo not drawn),2.65% (inactive),-6.8% (inactive),-1.6% (inactive),-4.8% (inactive),-6.05% (inactive),-7.6% (inactive)
CCc1n[nH]c(=O)n1NC(=O)/C=C\C(=O)O,-12.2% (inactive),-16.1% (inactive),-23.9% (inactive),-17.7% (inactive),-10.7% (inactive),-25.5% (inactive)
CC(=O)C(/C=N\N=C(/C)c1cn[nH]c1C)=C(/C)O,-54.8% (inactive),-21.6% (inactive),-18.7% (inactive),-58.1% (inactive),8.6% (inactive),-18.6% (inactive)
Cc1ccc(C)c(I)c1,7.2% (inactive),-3.55% (inactive),6.1% (inactive),-9.95% (inactive),-2.55% (inactive),14.1% (inactive)
O=C(Oc1c(Br)cc(Br)cc1C(=O)Oc1ccccc1)C(=O)Oc1c(Br)cc(Br)cc1C(=O)Oc1ccccc1,52.7% (inactive),23.9% (inactive),19.9% (inactive),28.8% (inactive),51.2% (inactive),32.6% (inactive)
CC(=O)SC1CS(=O)(=O)CC1SC(C)=O (stereo not drawn),60.8% (inactive),52.9% (inactive),59% (inactive),40.2% (inactive),44.5% (inactive),63.5% (inactive)
COc1cc(OC)c2nccc(NCCCN(C)C)c2c1[N+](=O)[O-],4.75% (inactive),-22.4% (inactive),5.75% (inactive),21.6% (inactive),-3.4% (inactive),4.75% (inactive)
